According to paper PMC10668032, “Altered binding affinity of SIX1-Q177R correlates with enhanced WNT5A and WNT pathway effector expression in Wilms tumor”:
Over roughly 33,000 sequences, “e-score” has its median near -0.053; the highest 2% begin near 0.38. This is one part of a sample in which the highest values are shown more often than they occur.

biological target: T1, SIX1 homeodomain (reference allele) (human, UniProt Q15475 108-198); experiment: universal protein binding microarray; Universal all-10-mer PBM (8x60K, AMADID 030236), 300 nM GST-tagged protein, Alexa Fluor 488 anti-GST; buffer, salt, pH and temperature not stated (as in Berger); high values mean tight binding; details: protein: ivt; tags: N-terminal GST; dsDNA, one strand shown
T1 sequence: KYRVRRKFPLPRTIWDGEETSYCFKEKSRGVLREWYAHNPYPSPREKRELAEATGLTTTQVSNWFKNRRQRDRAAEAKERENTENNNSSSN
In short: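 After in vitro transcription/translation, GST-tagged homeodomains were quantified against a recombinant GST standard curve by anti-GST western blot. They were then placed in duplicate at 300 nM final concentration on universal 'all 10-mer' protein binding microarrays of 8×60K format.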

Sequence | binding signal [E-score]
CTAAGATC | 0.207 ± 0.011
CAGTGATC | 0.382 ± 0.0157
ACACCTCT | 0.239 ± 0.0609
AAAGTATA | 0.173 ± 0.149
CGGGATAG | 0.268 ± 0.0112
ATCCCTCA | 0.312 ± 0.0176
CGATATTA | 0.365 ± 0.045
AATGGTAT | 0.381 ± 0.00619
CATCCTCC | 0.153 ± 0.0426
GTACGATA | 0.338 ± 0.0355
ATCTTGTC | 0.153 ± 0.0184
TACTATCA | 0.325 ± 0.0557
ATCTTACC | 0.296 ± 0.0402
AGGGGCGG | 0.174 ± 0.127
GAATAATC | 0.209 ± 0.0094
TATCAAAA | 0.342 ± 0.1
AACGATCA | 0.2067 ± 0.00118
CTAGATAC | 0.349 ± 0.00583
ATCGTCAT | 0.22 ± 0.00839
ATCCCATC | 0.297 ± 0.0291
AGGGGTAG | 0.214 ± 0.0325
ACATATTA | 0.161 ± 0.0413
CATCGATA | 0.308 ± 0.015
ATATGCCG | 0.211 ± 0.0327
GAGATACA | 0.332 ± 0.0042
ATTATCAG | 0.168 ± 0.0386

Sequence | binding signal [E-score]
CAATACCC | 0.387 ± 0.00788
GGATCGCA | 0.366 ± 0.0387
AGATCCGA | 0.276 ± 0.0275
GGTATGGA | 0.252 ± 0.0421
GGATCCGA | 0.376 ± 0.0683
ATCGCCCG | 0.198 ± 0.0602
CACCGATA | 0.374 ± 0.0197
GGTGTACA | 0.306 ± 0.0258
AGGTATAT | 0.357 ± 0.03
ACATGATC | 0.279 ± 0.0144
ATCTGTGC | 0.153 ± 0.0364
GATCCGGA | 0.405 ± 0.0443
ATGGTGTA | 0.305 ± 0.00747
AGGGATTG | 0.203 ± 0.0478
CGGTATAG | 0.216 ± 0.0268
AAGACACC | 0.347 ± 0.0269
CGATCTTA | 0.197 ± 0.0344
ATCACTCA | 0.335 ± 0.0213
AATACCGC | 0.386 ± 0.0176
ATACACCC | 0.391 ± 0.00614
CGATCTAG | 0.1577 ± 0.00153
ATATAACG | 0.2329 ± 0.00214
GGATGACC | 0.205 ± 0.0281
AAGGTATA | 0.272 ± 0.131
AGGATACC | 0.457 ± 0.00534
GGATCATA | 0.433 ± 0.0211

Sequence | binding signal [E-score]
CGTGATAC | 0.4798 ± 0.000721
TACCTATA | 0.289 ± 0.0262
CGAGGATC | 0.333 ± 0.023
AATACACC | 0.336 ± 0.00415
ACCGATCC | 0.382 ± 0.0237
AGCTGATC | 0.3159 ± 0.00281
AAAATACC | 0.181 ± 0.0716
CGGATATC | 0.473 ± 0.0121
CTATACGC | 0.215 ± 0.0251
AAGGATAC | 0.405 ± 0.0292
GATGATAC | 0.484 ± 0.00743
GGCTGATA | 0.422 ± 0.00103
GCGGTGTA | 0.336 ± 0.0311
GATGATCC | 0.45356 ± 0.000438
CATATCCG | 0.426 ± 0.0135
CAGGTAGA | 0.15 ± 0.00481
ACGTATAA | 0.268 ± 0.0722
CTTAATAC | 0.281 ± 0.0535
GCTATCAA | 0.312 ± 0.0869
GGTTAGAA | 0.153 ± 0.0251
GGTATTGA | 0.3862 ± 0.0022
GATGATCA | 0.315 ± 0.00602
AGATTGAT | 0.221 ± 0.0674
GGTATCTA | 0.426 ± 0.0126
CGATATGC | 0.428 ± 0.00624
ACCGACAC | 0.2857 ± 0.000453

Sequence | binding signal [E-score]
AGATCCCA | 0.213 ± 0.0026
GCGCGATA | 0.379 ± 0.0395
CATGTATC | 0.403 ± 0.00743
ATCAGATC | 0.394 ± 0.0295
GAGAGATA | 0.323 ± 0.0528
CCCGATAG | 0.205 ± 0.0789
ATTAAATA | 0.24 ± 0.0313
CGGATTTA | 0.196 ± 0.05
CCCGACAC | 0.19 ± 0.0993
ATGAGATG | 0.243 ± 0.00629
CTATACTA | 0.168 ± 0.0897
ATCAAGCA | 0.174 ± 0.047
ATCATCAG | 0.154 ± 0.0285
GGTATACC | 0.464 ± 0.0068
AGGATCCG | 0.308 ± 0.0272
CATAACAC | 0.161 ± 0.0101
ATGATCCG | 0.452 ± 0.00636
CCATATCC | 0.424
CATACAGA | 0.196 ± 0.0391
ATCATTTC | 0.1962 ± 0.00187
GATCCATC | 0.364 ± 0.0371
GATCCTAC | 0.32 ± 0.0262
AGATCGTA | 0.237 ± 0.00569
CTATCCTA | 0.198 ± 0.0137
CAATCCAC | 0.168 ± 0.0919
AGATCCGC | 0.333 ± 0.0252

Sequence | binding signal [E-score]
TATAAATA | 0.16 ± 0.095
TACCCCTA | 0.34 ± 0.00513
ATAAATAC | 0.163 ± 0.0133
TATCTACA | 0.167 ± 0.0212
GACTGATC | 0.272 ± 0.0144
GGGGTAGA | 0.158 ± 0.0407
AGCCCCTA | 0.153 ± 0.0497
AGTATACT | 0.219 ± 0.0526
AGATGGAT | 0.328 ± 0.00364
ATCAGGCG | 0.25 ± 0.0206
ACAGTGAT | 0.199 ± 0.0229
TAGGTATA | 0.382 ± 0.0292
ATCGCGCG | 0.213 ± 0.0714
AGTGGTAT | 0.35 ± 0.0207
AGGTGATC | 0.359 ± 0.0112
AGATCCAT | 0.254 ± 0.00332
ATCCGGTA | 0.318 ± 0.0245
AATTGTAT | 0.162 ± 0.0456
AGGATATG | 0.421 ± 0.00759
GATAATGA | 0.174 ± 0.0154
CATACCCA | 0.208 ± 0.066
ACGGGTAT | 0.435 ± 0.0111
ATTTATAC | 0.22 ± 0.116
GACACCAA | 0.364 ± 0.0101
AGATCACA | 0.255 ± 0.00822
ACATAGTA | 0.205 ± 0.029

Sequence | binding signal [E-score]
ACACGGGC | 0.179 ± 0.0209
CGCATACC | 0.266 ± 0.0145
ATATGTGC | 0.241 ± 0.0491
ATGTATAG | 0.217 ± 0.0184
CTCGGATC | 0.396 ± 0.0127
ATACCGAA | 0.329 ± 0.0172
CTCAGGTA | 0.16 ± 0.0411
CATATACG | 0.24 ± 0.0369
ATATCATC | 0.46 ± 0.0219
CGTCTCAG | 0.161 ± 0.0511
AGTGGGAT | 0.333 ± 0.0228
CTGGGATA | 0.266 ± 0.0214
CATGATCA | 0.177 ± 0.0294
AGGCCGAT | 0.153 ± 0.00796
CTGGAATC | 0.158 ± 0.0574
CGGAGATC | 0.322 ± 0.00475
ATCGTGTC | 0.274 ± 0.0122
CTGGCATA | 0.228 ± 0.0218
ATATATCA | 0.4 ± 0.0452
ATATGATA | 0.443 ± 0.0314
CCAGATTA | 0.252 ± 0.0366
GATCCGGC | 0.3929 ± 0.00159
ACCGGATA | 0.364 ± 0.00187
AGATATCG | 0.434 ± 0.0383
CTATGATC | 0.302 ± 0.0116
GATCGGAA | 0.167 ± 0.0621

Sequence | binding signal [E-score]
CGGTGATC | 0.351 ± 0.0309
CGGATAAG | 0.187 ± 0.0213
CCCGCGGA | 0.205 ± 0.00383
CACCGGCA | 0.188 ± 0.0219
ACTATCTC | 0.209 ± 0.0851
AACACCCT | 0.21 ± 0.0269
ATATGGCA | 0.204 ± 0.0271
CTGATCTC | 0.312 ± 0.016
AAGGATAG | 0.195 ± 0.0349
AGACACCT | 0.287 ± 0.0126
ACGTATTG | 0.211 ± 0.0377
TAGTGTCA | 0.245 ± 0.0279
ATACTGCC | 0.3133 ± 0.000361
GGGGTCAA | 0.151 ± 0.00175
CAGATACC | 0.433 ± 0.00544
AGCGATCC | 0.356 ± 0.0223
ACGATCAG | 0.1967 ± 0.000827
GATGAGAC | 0.20672 ± 0.00017
ATCTCACA | 0.293 ± 0.0554
GCGATCGA | 0.199 ± 0.0473
GATACAAA | 0.252 ± 0.0232
ATAAGTAT | 0.235 ± 0.0716
ATACGTAT | 0.421 ± 0.00632
CGGTATCC | 0.451 ± 0.0218
CATAAGAA | 0.178 ± 0.0241
TGATACCA | 0.4811 ± 0.00363

Sequence | binding signal [E-score]
AGGATCAC | 0.435 ± 0.0114
ATCGGAAA | 0.159 ± 0.00362
CATATTAG | 0.191 ± 0.0531
ATAACCCC | 0.251 ± 0.0341
ACGGATAG | 0.344 ± 0.0201
ATGTGAGA | 0.165 ± 0.0625
GCGATCAA | 0.18 ± 0.0413
ACACCCAC | 0.221 ± 0.0764
CCGACAGA | 0.195 ± 0.026
GATCCGAA | 0.357 ± 0.0457
ACATGATA | 0.426 ± 0.0281
AGGGGTAT | 0.451 ± 0.0124
AGGACACC | 0.366 ± 0.0116
GTATGATA | 0.426 ± 0.00336
ACACCTTC | 0.219 ± 0.032
ATATGGAC | 0.173 ± 0.0129
CACATATA | 0.165 ± 0.0792
AATACGCC | 0.188 ± 0.0403
GGGGTATA | 0.441 ± 0.0155
ACGATCGG | 0.169 ± 0.0263
ACACCGGC | 0.28 ± 0.0468
AACAATAT | 0.253 ± 0.0623
CTGGTGTA | 0.313 ± 0.0189
TGATCCAA | 0.324 ± 0.0147
CCGTATTC | 0.177 ± 0.00726
GAGGATAC | 0.403 ± 0.0104

Sequence | binding signal [E-score]
AGACACCG | 0.323 ± 0.0488
AACACCAT | 0.173 ± 0.0172
AGTGTGAT | 0.247 ± 0.0427
ATCATGCC | 0.244 ± 0.0171
ATCGCTGA | 0.226 ± 0.0497
TATCAGAA | 0.354 ± 0.0409
CGGATCTA | 0.318 ± 0.04
AACCGAGA | 0.162 ± 0.046
GATATTCA | 0.232 ± 0.0803
ATATCTGC | 0.346 ± 0.0315
GGGTATCA | 0.4971 ± 0.0012
GATTAATA | 0.301 ± 0.0732
GGCCGATA | 0.29107 ± 0.000269
CCGCGATC | 0.354 ± 0.0349
CTAATACC | 0.285 ± 0.0649
TATCAATA | 0.407 ± 0.0444
TACACTGA | 0.178 ± 0.0145
ATAGCCTG | 0.205 ± 0.031
ATGGGGTC | 0.168 ± 0.00238
